Gal4-VP16 FLuc: inhibits Gal4-VP16 luciferase reporter, ROR gamma counter-screen; Drosophila S2 Gal4-VP16 UAS-luciferase, luminescence, 20 h; Potency, µM (top dose mostly 53.6 µM), inactives show top-dose activity, negative = inhibition, most hits filed as inhibitors; 310,000 tested, 3.5% active; AID 2546;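 further: Gal4-VP16 expression switched on by copper sulfate through the metallothionein promoter; on the % scale 0 is the no-effect control and ±100 the full control effect; nearly all actives have a fitted effect of over 50% in size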
TGFb SMAD3 inh: inhibitors of TGF-b signaling. 410,000 tested, 1.2% active. Potency, µM (titrated, usually from 46.1 µM), inactives show top-dose activity, negative = inhibition, most hits filed as inhibitors. AID 588855. HepG2 CAGA-GFP TGF-b/SMAD3 reporter, GFP fluorescence, 18 h; TGF-beta stimulated, 500 pg/mL final; further: on the % scale 0 is the no-effect control and ±100 the full control effect; nearly all actives have a fitted effect of over 65% in size
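Per well, imaged GFP fluorescence of HEPG2 CAGA-GFP cells gives the signal; cells get compound, then TGF-beta (500 pg/mL final), 18 h at 37 degrees C; %Activity versus -TGF-beta and +DMSO controls.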
ATXN viability: reduces viability in counter-screen for ATXN expression inhibitors. S2 cells (HEK-293 line with an ATXN2-luciferase reporter) viability, CellTiter-Fluor protease fluorescence, 24 h. Potency, µM (series often up to 56.7 µM), most hits filed as cytotoxic. 400,000 tested, 0.49% active; further: nearly all actives have a fitted effect of over 40% in size
HepG2 tox: kills HepG2 cells in TGF-b inhibitor counter-screen; HepG2 CAGA-GFP viability, ATP luminescence, 18 h; 410,000 tested, 0.76% active; Potency, µM (doses to about 46.1 µM), inactives show top-dose activity change, negative = cytotoxicity, actives largely listed as cytotoxic
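HepG2 CAGA-GFP cells (1000/well, DMEM with 1% FBS) received compound, then TGF-beta at 500 pg/mL final, and were incubated 18 hours at 37 degrees C. Viability was read by CellTiter-Glo luminescence. Media-only wells were set as complete cell-killing and DMSO as no toxicity.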
ATXN2 expr inh: inhibitors of ATXN2 expression. 360,000 tested, 0.72% active. Potency, µM (titrated, usually from 57 µM), without a hit: at the top dose activity change, negative = inhibition, actives largely listed as inhibitors. HEK-293 ATXN2-luciferase reporter, luminescence, 24 h; further: on the % scale 0 is the no-effect control and ±100 the full control effect; nearly all actives have a fitted effect of over 55% in size
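qHTS (up to 57 uM final) was run with 24 h compound exposure of reporter cells at 37 °C. Each well was multiplexed: SteadyGlo luminescence measured ATXN2-luciferase expression after a fluorogenic Gly-Phe-AFC viability readout (25 uM final).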
RORgamma inh: inhibitors of mouse ROR gamma transcriptional activity; Drosophila S2 Gal4-RORgamma UAS-luciferase reporter, 20 h; Potency, µM (highest dose often 53.6 µM), for the others: top-dose activity change, negative = inhibition, hits mostly inhibitors; 310,000 tested, 5.4% active; further: on the % scale 0 is the no-effect control and ±100 the full control effect; nearly all actives have a fitted effect of over 60% in size
Target sequence (P51450 whole entry, looked up, the tested form may be a part): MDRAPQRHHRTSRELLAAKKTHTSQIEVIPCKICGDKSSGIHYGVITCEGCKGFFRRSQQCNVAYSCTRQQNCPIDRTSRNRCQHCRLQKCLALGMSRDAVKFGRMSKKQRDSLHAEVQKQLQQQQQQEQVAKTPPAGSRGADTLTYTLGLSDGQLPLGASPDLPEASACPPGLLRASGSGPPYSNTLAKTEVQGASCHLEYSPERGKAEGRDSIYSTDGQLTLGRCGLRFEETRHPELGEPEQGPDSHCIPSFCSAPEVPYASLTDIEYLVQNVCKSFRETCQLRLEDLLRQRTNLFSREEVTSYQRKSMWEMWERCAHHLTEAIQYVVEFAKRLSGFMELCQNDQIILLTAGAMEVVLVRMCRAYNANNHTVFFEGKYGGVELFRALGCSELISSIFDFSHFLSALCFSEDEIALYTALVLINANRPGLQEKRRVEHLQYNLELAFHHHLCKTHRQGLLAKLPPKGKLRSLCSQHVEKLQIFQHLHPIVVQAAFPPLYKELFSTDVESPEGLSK
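Stable Schneider cell line, Gal4 DNA-binding domain fused to ROR gamma, UAS-luciferase. Cmpd 1 hr RT → CuSO4 700 uM final → 20 hr RT → luciferase reagent 10 min → luminescence.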
The depositor's hits bear a star; [ ] = remark or other dose. This is a sample that favours compounds with a hit; in the whole collection about 6.1% have one here. The call rests on the fitted dose curve; in most records, active means well fitted curve in the direction sought with a large enough effect; inconclusive means small, poorly fitted or top-dose-only effect, or another doubt; inactive means no such curve, though single readings can be large; an effect the other way counts as inactive or inconclusive. Potency means the concentration at half of the fitted maximal effect.

For CC/C(=N\NC(=S)NC(C)C)c1ccc(OC)c(OC)c1 the results were Gal4-VP16 FLuc 10µM*, TGFb SMAD3 inh inconclusive, ATXN viability inactive, HepG2 tox -21.6%, ATXN2 expr inh -11.6% and RORgamma inh 4.47µM*.
For COC(=O)[C@@]1(Cc2ccccc2)[C@H]2c3cc(C(=O)N(C)C)n(Cc4ccccc4)c3C[C@H]2CN1C(=O)c1ccccc1 the results were Gal4-VP16 FLuc -5.4% and RORgamma inh -8.2%.
`CN(C)CCCNc1cc(O)c2ncccc2c1` gave TGFb SMAD3 inh inconclusive, ATXN viability inconclusive, HepG2 tox 7.08µM* and ATXN2 expr inh 20µM*.
`Cc1ccc(/C=C2\C(=N)N3N=C(CC(=O)N4CCOCC4)SC3=NC2=O)o1` gave Gal4-VP16 FLuc -3.1%, TGFb SMAD3 inh 5.6%, ATXN viability inactive, HepG2 tox 1.7%, ATXN2 expr inh 8.6% and RORgamma inh -12.9%.
`CCOC(=O)c1c(NC(=O)C2=C(C)NC(=S)NC2c2ccc(C)cc2)sc(C)c1C` (centres undefined) gave Gal4-VP16 FLuc 3.55µM*, TGFb SMAD3 inh 6.3%, HepG2 tox 25.5%, ATXN2 expr inh -6.3% and RORgamma inh 2.82µM*.
Screening CCOC(=O)c1c[nH]c(=S)n1C returned Gal4-VP16 FLuc -1.5%, TGFb SMAD3 inh -7.7%, ATXN viability inactive, HepG2 tox 3.0%, ATXN2 expr inh -3.5% and RORgamma inh 11.2µM*.
Screening COc1ccc(NC(=O)CSc2nnc(-c3cccs3)o2)cc1 returned TGFb SMAD3 inh 16.6% and HepG2 tox -1.0%.
For O=C(Cc1ccc(F)cc1)Nc1nnc2n1CCS2 the results were TGFb SMAD3 inh 1.6%, ATXN viability inactive, HepG2 tox -9.7% and ATXN2 expr inh 6.2%.
Screening Cn1c(/N=C/c2cccs2)nc2ccccc21 returned Gal4-VP16 FLuc -6.5%, TGFb SMAD3 inh inconclusive, ATXN viability inactive, HepG2 tox -13.4%, ATXN2 expr inh 16.3% and RORgamma inh -5.9%.
For Cc1nn(-c2ccc(N3CCCC3)nn2)c(C)c1CCC(=O)NCc1ccc(F)cc1 the results were TGFb SMAD3 inh 1.3% and HepG2 tox -14.7%.
`Cc1cnc2ccc(I)cc2c1/C=C/c1ccc(N(C)C)cc1` gave TGFb SMAD3 inh -1.6% and HepG2 tox -26.1%.
Screening CCCC(C(=O)NCCC(C)C)N(Cc1ccc(OC)cc1)C(=O)c1snc(C(N)=O)c1N (centres undefined) returned Gal4-VP16 FLuc -11.1%, TGFb SMAD3 inh 0.0%, ATXN viability 23.8µM*, HepG2 tox -18.4%, ATXN2 expr inh 15.2% and RORgamma inh 12.1%.
For COc1cc(Br)c(/C=C/c2ccc3cccc(O)c3n2)cc1OC the results were Gal4-VP16 FLuc 3.16µM*, TGFb SMAD3 inh inconclusive, HepG2 tox -28.9% and RORgamma inh 2.82µM*.
Screening COc1cc(/C=N/NC(=S)NCC2CCCO2)cc(OC)c1OC (centres undefined) returned Gal4-VP16 FLuc 15.8µM*, TGFb SMAD3 inh 5.9%, ATXN viability inactive, HepG2 tox -10.9%, ATXN2 expr inh 22.7% and RORgamma inh 4.47µM*.
For COCCC1CCCCN1Cc1nc(N2CCCCC2)c2cc(OC)c(OC)cc2n1 (centres undefined) the results were ATXN viability inactive.
`COC(=O)c1ccccc1NC(=O)CSc1nc2ccsc2c(=O)n1CCC(C)C` gave TGFb SMAD3 inh -4.5% and HepG2 tox 3.1%.
`COc1ccc(CNC(=O)/C(C)=C\C(=O)O)cc1` gave Gal4-VP16 FLuc 10µM*, TGFb SMAD3 inh -16.3%, ATXN viability inactive, HepG2 tox 11.7%, ATXN2 expr inh -23.0%[11.3 µM] and RORgamma inh 5.62µM*.

High-throughput results as filed in PubChem.
